The structures appear in SMILES notation. This is part of a sample that, as a whole, favours compounds with a hit. Of some 83,000 tested, about 20% had one in any assay.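 Note: values are percent growth. 100 is the growth of untreated cells, values between 100 and 0 indicate rising inhibition; between -100 and 0 indicates cell death.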 The source made the active and inactive calls. How the source made its calls: active means growth percent below 10; inactive means the rest.

The subject of this experiment is MDA-MB-468 breast. Put plainly: NCI-60 one-dose screen, 48 h (100 = growth as untreated, 0 = no growth, -100 = all killed). Conditions: 10 µM unless noted.
Turning to `C[C@@H]1C[C@@H]([C@@H](CC2CC(=O)NC(=O)C2)OC(=O)CC(=O)c2ccccc2)C(=O)[C@@H](C)C1`, the growth was 10.9% (inactive).

In the case of `O=C1Nc2ccc(F)cc2C12Nc1cc(Cl)ccc1S2` (stereo not given), the growth is 107% (inactive).

For the molecule `O=C(Cc1ccc(F)c(F)c1)Nc1cc(C2(C(F)(F)F)CC2)nn1Cc1ccccc1`, the growth was -33.1% (active). With `N[C@H]1CN(C(=O)c2cc3cc(Br)c(F)c(F)c3[nH]2)C[C@@H]1O`, the growth is 106% (inactive). The same measure for `C=CCOc1ccc(N=NC(C#N)C#N)cc1`: 30.3% (inactive).

Source of the values: PubChem BioAssay (NCI).
